Consider seven compounds from PubChem BioAssay (EPA / NIEHS).

Read-out in experiment [1]: ABC Transporter (ABCB11), ABCB11 (gene 8647)
The experiment in a line: CLD_ABCB11_6hr: CellzDirect (CLD) Gene Expression Assay for ABC Transporter (ABCB11) at 6 hours (AID 2283675).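 Further: hits raise ABCB11 mRNA level so AC50 marks induction.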 The essentials:
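Read-out was ABCB11 mRNA gain of signal by quantitative nuclease protection assay, relative to 0.2% DMSO vehicle, 6 h post-dose. Cells were primary human hepatocytes from two donors, treated across multiple concentrations; phase-contrast cytotoxicity noted yes/no.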

Experiment [2] can be described thus: CLD_ACTIN_6hr: CellzDirect (CLD) Gene Expression Assay for Baseline Control (Actin) at 6 hours (AID 2283676).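 Further: active means increased actin mRNA relative to DMSO vehicle.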 A digest of the protocol:
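Baseline actin transcript level measured by qNPA (S1 nuclease protection, chemiluminescence) in human hepatocyte cultures 6 h after chemical exposure; 0.2% DMSO vehicle as reference, cytotoxicity noted from morphology.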

Read-out in experiment [3]: Cytochrome P450 2B6 (Homo sapiens) (UniProt P20813)
Briefly: CLD_CYP2B6_6hr: CellzDirect (CLD) Gene Expression Assay for xenobiotic metabolism (CYP2B6) at 6 hours (AID 2283677).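 Further: actives raise CYP2B6 transcript above DMSO baseline so AC50 marks an inducer.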 The essentials:
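CYP2B6 transcript levels, read by chemiluminescent qNPA, were fitted for increase versus DMSO baseline; cultured human liver hepatocytes from two donor preparations were harvested 6 h after exposure to test chemicals at multiple concentrations.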

Read-out in experiment [4]: Cytochrome P450 2C19 (Homo sapiens) (UniProt P33261)
The experiment in a line: CLD_CYP2C19_6hr: CellzDirect (CLD) Gene Expression Assay for xenobiotic metabolism (CYP2C19) at 6 hours (AID 2283678). A digest of the protocol:
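CYP2C19 transcript induction was quantified by quantitative nuclease protection assay with chemiluminescent read-out, 6 h after dosing. Cells were primary human hepatocytes from two donor preparations, given fresh dosing solutions daily in 0.2% DMSO vehicle. Activity was relative to DMSO.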

Experiment [5] in a line: CCTE_Padilla_ZF_144hpf_TERATOSCORE: (Legacy) CCTE's 144 Hour Post-fertilization zebrafish Assay Teratoscore, Padilla Lab (AID 2283679; active means hit-call score of the fitted dose curve at least 0.9, where 1 is the maximum; inactive means score below 0.9;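 on AC50: zebrafish embryos with chorions exposed by immersion from 6-8 hpf to 5 dpf with daily renewal; teratogenicity score from eye scoring of death hatching and malformations at 144 hpf; higher score means more developmental defects relative to DMSO baseline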). The essentials:
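Larvae scored by eye at 144 hpf for death, hatching and malformations after a day in clean Hanks'. Before that, daily-renewed exposure at 80 uM (0.4% DMSO, 26C) from roughly 6-8 hpf through 5 dpf, 4 embryos per chemical.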

Read-out in experiment [6]: Glyceraldehyde-3-phosphate dehydrogenase (Homo sapiens) (UniProt P04406)
The experiment in a line: CLD_GAPDH_6hr: CellzDirect (CLD) Gene Expression Assay for Baseline Control (Glyceraldehyde 3-phosphate dehydrogenase) at 6 hours (AID 2283681).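 Further: active means increased signal relative to DMSO vehicle.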 A digest of the protocol: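 GAPDH baseline-control readout from qNPA (S1 nuclease digestion, probe hybridization, chemiluminescence) in lysates of cultured human hepatocytes harvested 6 h post-dosing. Chemicals tested at multiple concentrations versus 0.2% DMSO vehicle; microscopy-based cytotoxicity flagged yes/no.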

Read-out in experiment [7]: ABC Transporter (ABCB1), ABCB1 (gene 5243)
The experiment in a line: CLD_ABCB1_24hr: CellzDirect (CLD) Gene Expression Assay for ABC Transporter (ABCB1) at 24 hours (AID 2283684). The essentials:
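ABCB1 mRNA induction versus 0.2% DMSO vehicle was read by qNPA chemiluminescence at 24 h. Cultured human hepatocytes from two donor preparations received daily fresh dosing, and phase-contrast cytotoxicity calls were annotated alongside the data.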

Read-out in experiment [8]: Cytochrome P450 2B6 (Homo sapiens) (UniProt P20813)
The experiment in a line: CLD_CYP2B6_24hr: CellzDirect (CLD) Gene Expression Assay for xenobiotic metabolism (CYP2B6) at 24 hours (AID 2283686). A digest of the protocol:
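qNPA chemiluminescent measurement of mRNA at 24 hours in human primary hepatocyte cultures from two donor preparations, with daily fresh dosing and 0.2% DMSO vehicle as baseline. Morphology-based cytotoxicity flagged yes/no.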

Read-out in experiment [9]: glucuronosyltransferase (UGT1A1), UGT1A1 (gene 54658)
The experiment in a line: CLD_UGT1A1_24hr: CellzDirect (CLD) Gene Expression Assay for glucuronosyltransferase (UGT1A1) at 24 hours (AID 2283696). The essentials: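 UGT1A1 transcript induction was measured by quantitative nuclease protection assay (chemiluminescence) in human hepatocyte cultures 24 h after daily fresh dosing, with 0.2% DMSO as vehicle and baseline.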

Read-out in experiment [10]: Cytochrome P450 3A4 (Homo sapiens) (UniProt P08684)
The experiment in a line: CLD_CYP3A4_48hr: CellzDirect (CLD) Gene Expression Assay for xenobiotic metabolism (CYP3A4) at 48 hours (AID 2283698). The essentials:
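CYP3A4 induction read by qNPA chemiluminescence after 48 h, with fresh dosing solutions on consecutive days, in cultured human hepatocytes (two donors). Vehicle 0.2% DMSO as baseline; microscopy-based cytotoxicity annotated yes/no alongside data.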

Read-out in experiment [11]: Cytochrome P450 2B6 (Homo sapiens) (UniProt P20813)
The experiment in a line: CLD_CYP2B6_48hr: CellzDirect (CLD) Gene Expression Assay for xenobiotic metabolism (CYP2B6) at 48 hours (AID 2283699).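 Further: actives raise transcript level above DMSO so potency reflects induction.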 The essentials: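 CYP2B6 transcript induction, read by quantitative nuclease protection (S1 digestion, chemiluminescent detection) 48 h after dosing, is fitted upward against 0.2% DMSO. Cultured human liver primary cells, two donor preparations, received fresh chemical daily over multiple concentrations.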

Read-out in experiment [12]: xenobiotic metabolism (CYP1A2), CYP1A2 (gene 1544)
Briefly: CLD_CYP1A2_48hr: CellzDirect (CLD) Gene Expression Assay for xenobiotic metabolism (CYP1A2) at 48 hours (AID 2283703). The essentials: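 Cytotoxicity was flagged yes/no from morphology, while CYP1A2 transcript induction was detected by qNPA chemiluminescence after a 48-hour exposure. Human primary hepatocyte cultures from separate donors received fresh dosing solutions daily over two days, with 0.2% DMSO as vehicle and baseline.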

Read-out in experiment [13]: Broad substrate specificity ATP-binding cassette transporter ABCG2 (Homo sapiens) (UniProt Q9UNQ0)
The experiment in a line: CLD_ABCG2_48hr: CellzDirect (CLD) Gene Expression Assay for ABC Transporter (ABCG2) at 48 hours (AID 2283704). A digest of the protocol: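 ABCG2 transcript measured at 48 h by quantitative nuclease protection (chemiluminescent) and fitted for increase relative to 0.2% DMSO. Hepatocyte cultures from separate donors got fresh compound daily over two days; morphology annotated cytotoxicity.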

Read-out in experiment [14]: xenobiotic metabolism (CYP1A1), CYP1A1 (gene 1543)
Briefly: CLD_CYP1A1_48hr: CellzDirect (CLD) Gene Expression Assay for xenobiotic metabolism (CYP1A1) at 48 hours (AID 2283705). A digest of the protocol:
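CYP1A1 transcript measured by quantitative nuclease protection (chemiluminescent) 48 h after two daily treatments of human hepatocyte cultures, versus 0.2% DMSO. Morphology-based cytotoxicity flags accompany data; two donor preparations used.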

Read-out in experiment [15]: Glyceraldehyde-3-phosphate dehydrogenase (Homo sapiens) (UniProt P04406)
The experiment in a line: CLD_GAPDH_48hr: CellzDirect (CLD) Gene Expression Assay for Baseline Control (Glyceraldehyde 3-phosphate dehydrogenase) at 48 hours (AID 2283706).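 Further: active means higher GAPDH mRNA than DMSO vehicle.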 A digest of the protocol:
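GAPDH baseline-control readout: qNPA chemiluminescent mRNA quantitation in human liver primary cells 48 h after daily dosing on two consecutive days, vehicle 0.2% DMSO; gain of signal fitted against DMSO, cytotoxicity flagged by phase-contrast morphology.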

Read-out in experiment [16]: ABC Transporter (ABCB11), ABCB11 (gene 8647)
The experiment in a line: CLD_ABCB11_24hr: CellzDirect (CLD) Gene Expression Assay for ABC Transporter (ABCB11) at 24 hours (AID 2283674; active means hit-call score of the fitted dose curve at least 0.9, where 1 is the maximum; inactive means score below 0.9). The essentials:
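ABCB11 transcript was quantified by qNPA chemiluminescence in cultured human liver hepatocytes 24 hours after dosing. Fresh dosing solutions were applied on consecutive days, against a 0.2% DMSO vehicle. Cytotoxicity was noted by phase-contrast morphology.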

Read-out in experiment [17]: ABC Transporter (ABCB11), ABCB11 (gene 8647)
The experiment in a line: CLD_ABCB11_48hr: CellzDirect (CLD) Gene Expression Assay for ABC Transporter (ABCB11) at 48 hours (AID 2283697). The essentials:
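Induction of ABCB11 mRNA relative to 0.2% DMSO, measured at 48 h by qNPA chemiluminescence. Cultured human hepatocytes (two donors) received fresh dosing solutions at several concentrations on two consecutive days.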

Read-out in experiment [18]: organic anion transporter (SLCO1B1), SLCO1B1 (gene 10599)
Briefly: CLD_SLCO1B1_48hr: CellzDirect (CLD) Gene Expression Assay for organic anion transporter (SLCO1B1) at 48 hours (AID 2283707). A digest of the protocol:
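SLCO1B1 transcript quantified by qNPA with chemiluminescent readout after 48 h of once-daily chemical exposure. Cultured human primary hepatocytes came from two donors, with 0.2% DMSO vehicle; positive-direction fitting against DMSO, cytotoxicity flagged by morphology.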

Inconclusive results are not listed. Activity calls are given as the source filed them. How the source made its calls, unless noted: active means hit-call score of the fitted dose curve at least 0.9, where 1 is the maximum; inconclusive means response in the unintended direction; inactive means score below 0.9.

Broadly, the AC50 is the midpoint of the concentration-response curve, whichever way the signal moves.

Chain of Broad substrate specificity ATP-binding cassette transporter ABCG2 (Homo sapiens) (Q9UNQ0 whole entry, looked up): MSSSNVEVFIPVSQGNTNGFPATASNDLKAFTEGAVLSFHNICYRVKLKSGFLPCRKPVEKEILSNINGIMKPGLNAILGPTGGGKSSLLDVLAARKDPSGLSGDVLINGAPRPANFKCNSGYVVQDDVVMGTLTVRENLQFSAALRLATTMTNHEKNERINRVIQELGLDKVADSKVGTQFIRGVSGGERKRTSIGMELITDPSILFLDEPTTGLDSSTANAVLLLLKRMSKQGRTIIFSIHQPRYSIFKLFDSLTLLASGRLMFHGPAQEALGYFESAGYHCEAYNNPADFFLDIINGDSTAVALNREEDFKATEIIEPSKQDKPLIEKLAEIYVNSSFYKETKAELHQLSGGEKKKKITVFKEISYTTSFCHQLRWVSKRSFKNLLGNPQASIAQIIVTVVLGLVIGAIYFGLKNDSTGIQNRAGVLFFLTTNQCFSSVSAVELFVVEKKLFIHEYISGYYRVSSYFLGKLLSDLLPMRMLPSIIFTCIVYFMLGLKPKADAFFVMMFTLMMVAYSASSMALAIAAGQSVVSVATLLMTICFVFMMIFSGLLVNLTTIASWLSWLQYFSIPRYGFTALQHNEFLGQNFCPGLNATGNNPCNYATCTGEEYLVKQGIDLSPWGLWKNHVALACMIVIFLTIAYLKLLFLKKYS
Chain of Cytochrome P450 3A4 (Homo sapiens) (P08684 whole entry, looked up): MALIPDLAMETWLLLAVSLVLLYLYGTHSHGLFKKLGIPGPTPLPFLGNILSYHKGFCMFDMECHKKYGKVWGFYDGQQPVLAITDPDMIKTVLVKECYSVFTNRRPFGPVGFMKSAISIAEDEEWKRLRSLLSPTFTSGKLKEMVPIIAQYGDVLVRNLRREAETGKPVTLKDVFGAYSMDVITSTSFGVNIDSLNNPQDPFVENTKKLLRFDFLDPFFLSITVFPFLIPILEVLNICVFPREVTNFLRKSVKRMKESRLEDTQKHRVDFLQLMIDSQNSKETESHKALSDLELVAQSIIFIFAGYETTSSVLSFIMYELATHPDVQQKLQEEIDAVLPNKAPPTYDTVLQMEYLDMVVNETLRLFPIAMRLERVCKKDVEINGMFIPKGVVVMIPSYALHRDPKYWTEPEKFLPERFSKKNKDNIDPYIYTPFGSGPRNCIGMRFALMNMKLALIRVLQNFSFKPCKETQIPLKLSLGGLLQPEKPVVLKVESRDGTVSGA
Chain of Glyceraldehyde-3-phosphate dehydrogenase (Homo sapiens) (P04406 whole entry, looked up): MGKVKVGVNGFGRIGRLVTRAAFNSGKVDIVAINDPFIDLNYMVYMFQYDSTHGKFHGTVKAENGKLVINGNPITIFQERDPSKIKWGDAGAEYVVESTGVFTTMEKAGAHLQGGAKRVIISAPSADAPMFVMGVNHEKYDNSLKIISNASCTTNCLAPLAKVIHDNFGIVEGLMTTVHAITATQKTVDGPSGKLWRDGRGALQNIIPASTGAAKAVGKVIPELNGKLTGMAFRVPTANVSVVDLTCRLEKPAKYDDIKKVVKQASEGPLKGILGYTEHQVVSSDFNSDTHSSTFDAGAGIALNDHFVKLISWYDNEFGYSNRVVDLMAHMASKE
Chain of Cytochrome P450 2C19 (Homo sapiens) (P33261 whole entry, looked up): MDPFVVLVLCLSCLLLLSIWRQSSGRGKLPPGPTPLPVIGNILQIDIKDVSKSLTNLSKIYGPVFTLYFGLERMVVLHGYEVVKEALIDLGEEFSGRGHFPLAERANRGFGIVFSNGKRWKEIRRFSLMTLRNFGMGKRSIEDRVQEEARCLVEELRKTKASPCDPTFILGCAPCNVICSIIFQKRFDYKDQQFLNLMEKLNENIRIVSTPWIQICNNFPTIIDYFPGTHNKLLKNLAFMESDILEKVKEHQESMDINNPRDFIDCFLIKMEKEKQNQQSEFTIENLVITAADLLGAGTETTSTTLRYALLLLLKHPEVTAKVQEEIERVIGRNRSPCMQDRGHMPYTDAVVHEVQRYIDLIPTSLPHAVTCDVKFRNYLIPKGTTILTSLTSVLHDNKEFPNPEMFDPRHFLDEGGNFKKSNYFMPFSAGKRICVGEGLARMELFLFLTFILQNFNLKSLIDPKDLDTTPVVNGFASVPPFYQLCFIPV

Turning to `CCC(C)(C)C(=O)OC1=C(c2ccc(Cl)cc2Cl)C(=O)OC12CCCCC2`, the compound was called inactive in experiment [1], in experiment [2], in [3], in [4], in experiment [6] and in [7]. For the same compound, the compound was called inactive in experiment [8], in [9], in experiment [11], in experiment [13], in experiment [14] and in experiment [15]. The figures for the AC50 in experiment [5], in [10] and in experiment [12] were 1.89 µM (active), 34.8 µM (active) and 20 µM (active), respectively.
On to `CCOCN(C(=O)CCl)c1c(C)cccc1CC`, for which the result in experiment [16], in experiment [1], in experiment [2], in experiment [4], in experiment [6] and in experiment [7] was inactive. Also, the compound was classed as inactive in [9], in experiment [17], in [12] and in experiment [13]. For the same compound, the concentration at half-maximal activity (AC50) in experiment [3] was 1.66 µM (active); in experiment [5], 15.5 µM (active); in [8] it was 2.05 µM (active); in experiment [10] it was 2.16 µM (active); in [11], 0.509 µM (active); in experiment [14], 1.85 µM (active).
With `O=C(O)C(F)(F)C(F)(F)C(F)(F)C(F)(F)C(F)(F)C(F)(F)C(F)(F)F`, the result in [1], in experiment [2], in experiment [3], in experiment [4], in experiment [5] and in experiment [6] was inactive. Besides, the call in experiment [8], in experiment [9], in [11], in experiment [12], in experiment [13] and in [15] was inactive. In [18], the result was inactive. In addition, the results for the concentration at half-maximal activity (AC50) in experiment [10] and in experiment [14] were 3.97 µM (active) and 0.0776 µM (active), respectively.
As to `CCOC1Oc2ccc(OS(C)(=O)=O)cc2C1(C)C` (stereo not given), the result in experiment [2], in experiment [5], in experiment [9], in experiment [12], in experiment [13] and in [14] was inactive. The AC50 was 2.55 µM (active) in experiment [3], 3.12 µM (active) in [8], 5.87 µM (active) in [10] and 1.44 µM (active) in experiment [11].
Turning to `O=C(O)COc1ccc(Cl)cc1Cl`, the compound was classed as inactive in experiment [2], in experiment [4], in experiment [5], in experiment [6], in experiment [8] and in experiment [9]. For the same compound, the call in [10], in experiment [12], in experiment [13], in [14], in [15] and in experiment [18] was inactive. The half-maximal activity concentration (AC50) in experiment [3] was 0.0448 µM (active).
For `CCCN(CCC)c1c([N+](=O)[O-])cc(C(F)(F)F)cc1[N+](=O)[O-]`, the compound was classed as inactive in experiment [1], in experiment [2], in experiment [9] and in experiment [17]. Also, the concentration at half-maximal activity (AC50) in [3] is 1.27 µM (active); in experiment [5], 0.601 µM (active); in experiment [8] it was 2.06 µM (active); in experiment [10], 8.57 µM (active); in [11] it was 1.37 µM (active); in [12] it was 9.22 µM (active). In addition, the AC50 in experiment [14] was 15.3 µM (active).
As for `CCC(C)(NC(=O)c1cc(Cl)c(C)c(Cl)c1)C(=O)CCl` (stereo not given), the call in [1], in experiment [2] and in experiment [9] was inactive. The AC50 in experiment [3] was 3.17 µM (active); in experiment [5], 5.78 µM (active); in experiment [8], 3.97 µM (active); in [10], 2.52 µM (active); in experiment [11] it was 0.000403 µM (active); in [12], 20 µM (active). Besides, in [14], the AC50 was 3.97 µM (active).
